Screens: PubChem, Columbia University Molecular Screening Center
This excerpt belongs to a sample that is enriched for hits.
VCAM1 pot – enhances TNF alpha induced VCAM1 expression in HUVEC. HUVEC TNFa-stimulated VCAM-1 immunofluorescence, high-content imaging; scaled per plate to unstimulated/TNFa-only wells. activation, % at 2 µM. AID 808. 93,000 tested, 0.19% active;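 active = activation above the screen mean plus 3 SD, with well images confirming the hit on visual review, cut at about 28% in these data, passing the limit was not always enough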;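 also: signal is the number of cytoplasmic VCAM-1 stained grains per positive cell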
VCAM1 pot conf – potentiators of TNFa-induced VCAM1 expression, confirmation, imaging, HUVEC, triplicate retest; shares compounds with VCAM1 pot; HUVEC TNFa-stimulated VCAM-1 immunofluorescence imaging; activation, % at 2 µM; 230 tested, under 10 active; AID 1034;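 active = activation above 30% in triplicate retests at 2 µM, then confirmed by visual review of the well images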
Numbers stand for hits; – = inactive; ? = inconclusive.

SMILES	VCAM1 pot	others
COC(=O)c1ccc(CNC(=O)CSc2nc3sc(C)c(C)c3c(=O)n2C)o1	–
O=c1[nH]c(NCc2ccco2)nnc1Cc1ccccc1Cl	–
CC1CCCC(NC(=S)Nc2ccc(SC(F)F)cc2)C1C (configuration not stated)	–
Cc1ccccc1-c1nc(CN2CCC(C(=O)NCCCN3CC(C)CC(C)C3)CC2)c(C)o1 (configuration not stated)	–
NC(=O)c1oc2ccccc2c1NC(=O)CN1CCCCC1	–
COC(=O)c1ccc(CSc2nc(N3CCOCC3)c3c(c2C#N)CC(C)(C)OC3)o1	–
CCOC(=O)C(NC(=O)c1ccccc1)(Nc1nnc(C)s1)C(F)(F)F (configuration not stated)	–
CCn1cc(C(=O)NCc2ccco2)c2cc(OC)c(OC)cc2c1=O	?	VCAM1 pot conf=–
COC(=O)c1ccc(C)c(NC(=O)C2COc3ccccc3O2)c1 (configuration not stated)	–
CCCOC(=O)Nc1cc(OC)c(Cl)cc1OC	–
CCOC(=O)C1CCN(Cc2c(F)cccc2Cl)CC1	–
CS(=O)(=O)N(CC(=O)NCc1ccncc1)Cc1ccc(Cl)cc1	–
COCCCn1c(-c2ccccc2)nc2ccccc2c1=O	31	VCAM1 pot conf=–
CCN1C(=O)/C(=C2/SC(C)=C(C)N2CC)SC1=S	–
CCOC(=O)C1C(=O)NC(N2CCCCC2)=NC1c1ccco1 (configuration not stated)	–
CCN1C(=O)/C(=C/C=C2/SCCN2C)SC1=S	–
CCc1ccc(N/C(SCc2ccccc2C)=C(/C#N)C(=O)NCc2ccco2)cc1	–
Cc1cccc(-n2c(SCc3cc(=O)n4c(C)cccc4n3)nc3[nH]ncc3c2=O)c1	–
COc1ccc(NC(=O)/C(Cl)=C(/Cl)S(=O)(=O)Cc2ccc(C)cc2)cn1	–
COc1cccc(Cn2cnc3c(NS(=O)(=O)c4cccc(Cl)c4Cl)c(C)c(C)cc32)c1	–
S=C(Nc1ccccc1)Nc1cc(Cl)ccc1Oc1ccccc1	–
COc1ccc(C(C)(C)C)cc1S(=O)(=O)N1CCN(C)CC1	–
Cc1cc(C(=O)CN2C(=O)c3ccccc3C2=O)c(C)n1C1CC1	129	VCAM1 pot conf=–
CCNc1nc(NCC)nc(N2CC(=O)N(CC(=O)OCC)C2=N)n1	–
CC(=O)Nc1cc(C(=O)N2CCN(C)CC2)ccc1Sc1ccc(C)cc1	–
SMILES	VCAM1 pot	others
CC(C)C(=O)Nc1nc2c(ncn2C2CC(O)C(CO)O2)c(=O)[nH]1 (configuration not stated)	30.1	VCAM1 pot conf=–
CCOC(=O)N1CCN(/C=C(\C#N)c2nc3ccccc3s2)CC1	–
CCc1ccc(NC(=O)Cn2c(=O)n(CCCC(=O)NCc3ccco3)c(=O)c3ccccc32)cc1	?	VCAM1 pot conf=–
c1ccc(SCc2nc3ccccc3[nH]2)nc1	–
C=CCNC(=O)CN1CCC(n2c(C)nc3cc(C(F)(F)F)ccc32)CC1	58	VCAM1 pot conf=–
Cc1ccc(N2CCN(C(=O)N3CCCC3)CC2)cc1C	–
CC(=NCCCNC1CCCCC1)C1=C(O)CC(C)(C)CC1=O	?	VCAM1 pot conf=–
O=C(CN1CCN(CCO)CC1)Nc1ccccc1	–
N#Cc1ccc(-n2c(-c3ccccc3)nnc2-c2ccccc2)cc1C#N	52.5	VCAM1 pot conf=–
Cc1ccc(/C=C2/SC(=S)N(CC(=O)Nc3ncc(Cc4ccc(C)cc4)s3)C2=O)cc1	–
CCOC(=O)N1CCN(C(=O)c2cc(S(=O)(=O)N3CCCC3)cn2C)CC1	–
O=C(COc1ccc(Br)cc1)Nc1ccc(-c2nnc(-c3ccco3)o2)cc1	–
C=C(C)CSc1nc(C)c(Cc2ccccc2)c(=O)[nH]1	–
O=c1oc(-c2cccs2)nc2sc3c(c12)CCCCC3	37
CCN1C(=O)/C(=C/c2cn(C)nc2C)SC1=S	53	VCAM1 pot conf=–
CCCc1nnc(SCC(=O)O)n1/N=C/c1ccc2c(c1)OCO2	–
CCOC(=O)c1cccc(NC(=O)CN2C(=O)C3C4C=CC(C4)C3C2=O)c1 (configuration not stated)	–
O=C(CCS(=O)(=O)c1ccc(Br)s1)NCc1ccc2c(c1)OCO2	–
C=CCNc1oc(-c2ccc(OC)cc2)nc1C#N	45	VCAM1 pot conf=–
O=c1cc(-c2ccccc2)nc2nc(CCc3ccccc3)[nH]n12	48	VCAM1 pot conf=–
CCOC(=O)C(O)(CC(=O)c1ccc(OC)cc1)C(F)(F)F (configuration not stated)	–
O=C(CN1C(=O)NC2(CCCC2)C1=O)Nc1ccccc1F	–
COC(=O)CSCC(=O)Nc1cc2c(cc1C(C)=O)OCO2	–
N#Cc1cc(Oc2ccccc2)c(-n2nnc3ccccc32)cc1C#N	–
Cc1nccn1CC(O)COC1CCCCC1 (configuration not stated)	?	VCAM1 pot conf=–
SMILES	VCAM1 pot	others
O=S(=O)(C/C(=C/CO)S(=O)(=O)c1ccccc1)c1ccccc1	–
Cc1ccccc1OC(=O)n1c(=S)oc2cc(Cl)ccc21	–
COC(=O)c1ccc(C)c(NC(=O)CN(c2ccc3c(c2)OCO3)S(C)(=O)=O)c1	–
CC(C)CC(=O)NCc1ccc(F)cc1	–
O=C(CN1C(=O)CSC1=O)NC1CCCCC1	42.4	VCAM1 pot conf=–
Cc1ccn2c(-c3csc(NCc4ccccc4)n3)c(C)nc2c1	–
O=C(Cn1cnc([N+](=O)[O-])c1)Nc1cc(Oc2ccc(Cl)cc2Cl)cc([N+](=O)[O-])c1	–
Cc1nc(NCc2ccccc2)[nH]c(=O)c1CCC(C)C	?	VCAM1 pot conf=–
COCCNC(=O)CN(C(=O)CCC(=O)Nc1cc(C)on1)c1ccccc1C	–
CCOc1ccccc1C1CC(=O)NC2=C1C(=O)CC(C)(C)C2 (configuration not stated)	–
Cc1ccc(S(=O)(=O)CCc2nc3ccccc3s2)cc1C	–
CC(=O)Oc1ccc2cc(-c3nc4ccccc4n3C)c(=O)oc2c1	48.3	VCAM1 pot conf=–
CC1=CN2C(=NC(=O)CC2(C)C(=O)N(CC(=O)NC2CCCC2)c2ccccc2C)C=C1 (configuration not stated)	–
CCCOc1ccc(CC(=O)NCc2ccco2)cc1OC	–
CCOc1ccc(-c2nc(C#N)c(NCC(C)C)o2)cc1	–
C=CCc1c(C)nc(SC)nc1Nc1ccc(C)cc1	–
O=C(NNC(=O)c1sccc1-n1cccc1)c1cccc(Cl)c1	–
Cc1n[nH]c(=S)c2nn(-c3ccccc3F)c(C)c12	55.2	VCAM1 pot conf=–
CCOC(=O)C1=C(c2ccccc2)OC(N)=C(C#N)C1c1ccco1 (configuration not stated)	–
Nc1c(Cl)cc(Cl)cc1C(=O)OCC(=O)NC1CC1	–
COc1ccc(NC(=O)C(=O)NCCN2CCN(C(=O)C(c3ccccc3)c3ccccc3)CC2)cc1	–
O=c1cc(C(Cl)(Cl)Cl)oc2c1ccc1ccccc12	–
C1CSC2(N1)C1CC3CC2CC(C1)C31NCCS1 (configuration not stated)	–
CCCCC(CC)CNS(=O)(=O)c1ccc2c(c1)CCN2C(=O)CCC(=O)O (configuration not stated)	–
CC1=CC(C)(C)N(C(=O)C(C)N2C(=O)c3ccccc3C2=O)c2ccc(C)cc21 (configuration not stated)	–
SMILES	VCAM1 pot	others
CCOc1ccc2sc(NS(=O)(=O)c3ccc(OC)c(OC)c3)nc2c1	61	VCAM1 pot conf=–
COCCNC(=O)C(c1ccccc1C)N(C(=O)Cn1nnc2ccccc21)c1cccnc1 (configuration not stated)	–
O=C(O)CSc1nnc(Cn2cnc3ccccc32)n1CCc1ccccc1	–
Cc1nccn1CC(O)COc1ccccc1 (configuration not stated)	–
CS(=O)(=O)N1CCN(C(=O)c2ccc(Br)s2)CC1	–
O=C(CN1CCCCCC1)Nc1ccc(Br)cc1	34	VCAM1 pot conf=–
